Each structure is given as a SMILES string. About 79,000 compounds went through this panel and 15% of them were active in at least one assay; those are over-represented in the sample as a whole. A number with no mark means an inactive call. The source made the active and inactive calls. Rule as the data show it: active = growth inhibition above about 70%; inactive = the rest.

A short description of the first assay: NCI Yeast Anticancer Drug Screen. Data for the rad50 strain (AID 155).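 Also: 0% = growth of vehicle-only cultures of the same strain.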 The conditions noted are these: S. cerevisiae rad50 strain growth inhibition; at 50.0 µM; hits give high values. The gist of the method: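 Readout: growth inhibition relative to vehicle-treated cultures. Compound exposure was carried out in a genetically defined yeast strain deficient in DNA damage repair.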
Regarding `O=Cc1cc(O)ccc1[N+](=O)[O-]`, the growth inhibition was 11.4%.
In the case of `O=C(Nc1nc(C23CC4CC(CC(C4)C2)C3)cs1)c1cc2ccc(O)cc2oc1=O`, the growth inhibition is 0.7%.
The same measure, in the same setting: next, `Cc1ccccc1OCC(O)COC(=O)CCS(=O)(=O)O` (stereo not given): -25.1%; `CC(=Nc1ccc(Cl)cc1)c1ccncc1`: -31.9%; `O=C1CC2C=CC(O)C(C1)C2` (stereo not given): -20.3%.
In the case of `O=C(Nc1ccn(CCI)c(=O)n1)c1ccccc1`, the growth inhibition was -20.8%.
On the same count and under the same terms, in the case of `C/C=C/C1OCC(C)(C)CO1` it was -0.8%; in that of `Cc1ccc2cccc(N)c2n1`, 21.4%; in that of `CC1(C)CC(=O)OC/C=C\CC(Cc2ccccc2)C(=O)C1` (stereo not given), 4.6%.
Still for that read-out and setting: in the case of `O=C(O)c1ccncc1C(=O)O` it was -4.3%; in that of `CCOC(=O)C1(C)Sc2ccccc2N=C1c1ccccc1` (stereo not given), 25.9%; in that of `C[N+](C)(CCCN1C(=O)c2cccc3c(Br)ccc(c23)C1=O)Cc1ccc(Cl)c(Cl)c1`, 97.8% (active).
Still for that read-out and setting: next, `COC(=O)[C@@H]1[C@H](O)CC[C@H]2[C@@]1(C)CC[C@@H](C)[C@]2(COC(C)=O)CC(=O)c1ccoc1`: -27.1%.
Turning to `CC(=O)N(C(=O)CC(=O)N1N=C(C)C(N=Nc2cccc([N+](=O)[O-])c2)C1=O)c1ccc(Cl)cc1` (stereo not given), the growth inhibition is -10.3%.
With `COc1cccc2c1C(CO)N1C(C#N)C3CC(C(=O)O)C(C1C2)N3C` (stereo not given), the growth inhibition was 0.25%.
The same measure, in the same setting: in the case of `CCn1c(=O)c(C(=O)O)c(Cl)c2cc3c(cc21)OCO3` it was 10.3%.
Still for that read-out and setting: next, `O=c1[nH]c(N2CCN(c3ccccc3)CC2)nc2cc3ccccc3cc12`: 2.55%; `CCN(CC)c1nc(Cl)nc(C(N)=O)c1N`: 4.85%.
Same read-out and setting: in the case of `CCCC=Nc1ccccc1` it was 8.3%.
Take `COC(=O)c1sc(N2CCCC2)nc1N`: the growth inhibition is -4.95%.
In the case of `COc1cc(N=Nc2c(Cl)cc([N+](=O)[O-])cc2Cl)c(OC)cc1N=Nc1ccc(N)nc1N`, the growth inhibition is 23.4%.
Same read-out and setting: in the case of `CC1CCCC(C)C1O` (stereo not given) it was -19.7%; in that of `COc1ccc(/C=C/C(=N\NC(=O)c2ccccc2)c2sc(Nc3ccc([N+](=O)[O-])cc3)nc2C)cc1OC`, -13.3%; in that of `CCCN(CCC)CC(O)CN(CCC)CCC`, -0.4%.
Consider `COc1cc2c(cc1OC)C1CC(CC(N)=O)(C(N)=O)CCN1CC2` (stereo not given), for which the growth inhibition was 2.35%.
As for `COC(=O)CCc1onc(Br)c1CCl`, the growth inhibition was 17.8%.
Turning to `CC(=O)OCCOCNC(=S)NCc1ccco1`, the growth inhibition is 11.2%.
Same read-out and setting: in the case of `CC(C)(O)C12CC3CC(CC(C3)C1)C2` it was 18.4%; in that of `COc1cc([N+](=O)[O-])c(F)cc1F`, -0.05%.
Still for that read-out and setting: in the case of `O=[N+]([O-])c1ccc2c(c1)/C(=N/O)CCC2` it was 0.5%; in that of `CN(C)CC(CN(C)C)C(=O)C(C)(C)C`, 9.45%.
For the molecule `COC(=O)C1C(COS(C)(=O)=O)ON2CCC(OC)(OC)C12` (stereo not given), the growth inhibition was 4.85%.
The same measure, in the same setting: next, `NNC(=S)NC1CCCCC1`: 29.8%; `O=C(O)C(O)c1ccc(Cl)cc1Cl` (stereo not given): 1.3%; `N#C/C(=C\NC(=S)Nc1ccc(S(=O)(=O)Nc2nccs2)cc1)C(=O)c1ccc2ccccc2c1`: 7.7%.
Regarding `COC(=O)CNC(=O)Nc1cc(N2C(=O)ON3C2C(C)(C)N(O)C3(C)C)ccc1C` (stereo not given), the growth inhibition is 2.95%.
The same measure, in the same setting: in the case of `CN(C)C(=O)Sc1ccc(N(C)C)cc1` it was -5.15%; in that of `C/C(=N/O)c1cccc([N+](=O)[O-])c1`, -10.7%; in that of `Cc1cn(C2CC(OC(=O)C(Cc3ccccc3)NC(=O)OCc3ccccc3)C(COC(=O)C(Cc3ccccc3)NC(=O)OCc3ccccc3)O2)c(=O)[nH]c1=O` (stereo not given), -14.9%.
As for `Cc1cc2nc(CC(O)c3nc4cc(C)c(C)cc4[nH]3)[nH]c2cc1C` (stereo not given), the growth inhibition was 6.9%.

Another assay can be described thus: NCI Yeast Anticancer Drug Screen. Data for the mec2-1 strain (AID 157). Particulars: S. cerevisiae mec2-1 strain, at 50.0 µM, hits give high values. The gist of the method:
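Cells of the genetically defined mec2-1 yeast strain are incubated with test compound. Inhibition of growth is calculated against vehicle-treated controls.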
Turning to `O=Cc1cc(O)ccc1[N+](=O)[O-]`, the growth inhibition was -19.2%.
In the case of `O=C(Nc1nc(C23CC4CC(CC(C4)C2)C3)cs1)c1cc2ccc(O)cc2oc1=O`, the growth inhibition was 15.8%.
On to `Cc1ccccc1OCC(O)COC(=O)CCS(=O)(=O)O` (stereo not given), for which the growth inhibition was -7%.
Still for that read-out and setting: next, `CC(=Nc1ccc(Cl)cc1)c1ccncc1`: -14.5%.
For `O=C1CC2C=CC(O)C(C1)C2` (stereo not given), the growth inhibition is 1.65%.
The same measure, in the same setting: next, `O=C(Nc1ccn(CCI)c(=O)n1)c1ccccc1`: -37.4%; `C/C=C/C1OCC(C)(C)CO1`: 22.9%; `Cc1ccc2cccc(N)c2n1`: -0.15%.
The same measure, in the same setting: in the case of `CC1(C)CC(=O)OC/C=C\CC(Cc2ccccc2)C(=O)C1` (stereo not given) it was 15.2%.
On the same count and under the same terms, in the case of `O=C(O)c1ccncc1C(=O)O` it was -9.3%.
`CCOC(=O)C1(C)Sc2ccccc2N=C1c1ccccc1` (stereo not given): the growth inhibition was 48.5%.
Consider `C[N+](C)(CCCN1C(=O)c2cccc3c(Br)ccc(c23)C1=O)Cc1ccc(Cl)c(Cl)c1`, for which the growth inhibition was 98% (active).
In the case of `COC(=O)[C@@H]1[C@H](O)CC[C@H]2[C@@]1(C)CC[C@@H](C)[C@]2(COC(C)=O)CC(=O)c1ccoc1`, the growth inhibition is -32.2%.
Turning to `CC(=O)N(C(=O)CC(=O)N1N=C(C)C(N=Nc2cccc([N+](=O)[O-])c2)C1=O)c1ccc(Cl)cc1` (stereo not given), the growth inhibition is -4.5%.
The same measure, in the same setting: next, `COc1cccc2c1C(CO)N1C(C#N)C3CC(C(=O)O)C(C1C2)N3C` (stereo not given): -5.9%; `CCn1c(=O)c(C(=O)O)c(Cl)c2cc3c(cc21)OCO3`: 9%; `O=c1[nH]c(N2CCN(c3ccccc3)CC2)nc2cc3ccccc3cc12`: -10.6%.
In the case of `CCN(CC)c1nc(Cl)nc(C(N)=O)c1N`, the growth inhibition was -8.25%.
Turning to `CCCC=Nc1ccccc1`, the growth inhibition is 3.65%.
For `COC(=O)c1sc(N2CCCC2)nc1N`, the growth inhibition is 9.95%.
Take `COc1cc(N=Nc2c(Cl)cc([N+](=O)[O-])cc2Cl)c(OC)cc1N=Nc1ccc(N)nc1N`: the growth inhibition is 28%.
On the same count and under the same terms, next, `CC1CCCC(C)C1O` (stereo not given): -28.1%; `COc1ccc(/C=C/C(=N\NC(=O)c2ccccc2)c2sc(Nc3ccc([N+](=O)[O-])cc3)nc2C)cc1OC`: 2.5%; `CCCN(CCC)CC(O)CN(CCC)CCC`: -24.1%.
Turning to `COc1cc2c(cc1OC)C1CC(CC(N)=O)(C(N)=O)CCN1CC2` (stereo not given), the growth inhibition was 16.6%.
Consider `COC(=O)CCc1onc(Br)c1CCl`, for which the growth inhibition is 9.05%.
Still for that read-out and setting: in the case of `CC(=O)OCCOCNC(=S)NCc1ccco1` it was -7.25%; in that of `CC(C)(O)C12CC3CC(CC(C3)C1)C2`, -6.15%; in that of `COc1cc([N+](=O)[O-])c(F)cc1F`, 0.85%.
Turning to `O=[N+]([O-])c1ccc2c(c1)/C(=N/O)CCC2`, the growth inhibition is -0.55%.
For the molecule `CN(C)CC(CN(C)C)C(=O)C(C)(C)C`, the growth inhibition was -1.95%.
Same read-out and setting: next, `COC(=O)C1C(COS(C)(=O)=O)ON2CCC(OC)(OC)C12` (stereo not given): 11.1%.
On the same count and under the same terms, in the case of `NNC(=S)NC1CCCCC1` it was -4.45%; in that of `O=C(O)C(O)c1ccc(Cl)cc1Cl` (stereo not given), -5.85%.
The same measure, in the same setting: next, `N#C/C(=C\NC(=S)Nc1ccc(S(=O)(=O)Nc2nccs2)cc1)C(=O)c1ccc2ccccc2c1`: 1.8%; `COC(=O)CNC(=O)Nc1cc(N2C(=O)ON3C2C(C)(C)N(O)C3(C)C)ccc1C` (stereo not given): 13.8%.
For `CN(C)C(=O)Sc1ccc(N(C)C)cc1`, the growth inhibition is -17.9%.
Same read-out and setting: in the case of `C/C(=N/O)c1cccc([N+](=O)[O-])c1` it was 15.5%.
On the same count and under the same terms, in the case of `Cc1cn(C2CC(OC(=O)C(Cc3ccccc3)NC(=O)OCc3ccccc3)C(COC(=O)C(Cc3ccccc3)NC(=O)OCc3ccccc3)O2)c(=O)[nH]c1=O` (stereo not given) it was -3.65%; in that of `Cc1cc2nc(CC(O)c3nc4cc(C)c(C)cc4[nH]3)[nH]c2cc1C` (stereo not given), -12.9%.

The record behind these values is PubChem BioAssay (NCI).
